Laboratory results from the supplement of paper PMC10849652.
The full data set covers some 7,900 targets. This sample favours those with a hit. About 0.6% of all pairs of compound and target were hits.

compound: c1cn2cc(-c3ccc4cn[nH]c4c3)nc(Nc3ccc(N4CCOCC4)cc3)c2n1 [entospletinib]; assay: log2 fold change, soluble protein after heating vs DMSO (PISA); higher = thermal stabilisation; K562 cells, 10 uM, 30 min; active = over 0.2 and 3.5 SD of the protein, either way, in both replicates (recomputed)
In short: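 K562 cells (2×10^6 cells/mL) were treated with 10 μM compound for 30 min, and aliquots were heated for 3 min over 48°C-58°C. Pooled aliquots were extracted in PBS with 0.5% NP-40 at 4°C, and the supernatant after 21,000xg for 90 min was measured by TMTpro 16plex LC-MS/MS with channel sums equalised. Reported thermal stability, relative to control samples and from duplicates, is a log2 fold change.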

Chain of UniProt Q7Z4S6 (Q7Z4S6 whole entry, looked up): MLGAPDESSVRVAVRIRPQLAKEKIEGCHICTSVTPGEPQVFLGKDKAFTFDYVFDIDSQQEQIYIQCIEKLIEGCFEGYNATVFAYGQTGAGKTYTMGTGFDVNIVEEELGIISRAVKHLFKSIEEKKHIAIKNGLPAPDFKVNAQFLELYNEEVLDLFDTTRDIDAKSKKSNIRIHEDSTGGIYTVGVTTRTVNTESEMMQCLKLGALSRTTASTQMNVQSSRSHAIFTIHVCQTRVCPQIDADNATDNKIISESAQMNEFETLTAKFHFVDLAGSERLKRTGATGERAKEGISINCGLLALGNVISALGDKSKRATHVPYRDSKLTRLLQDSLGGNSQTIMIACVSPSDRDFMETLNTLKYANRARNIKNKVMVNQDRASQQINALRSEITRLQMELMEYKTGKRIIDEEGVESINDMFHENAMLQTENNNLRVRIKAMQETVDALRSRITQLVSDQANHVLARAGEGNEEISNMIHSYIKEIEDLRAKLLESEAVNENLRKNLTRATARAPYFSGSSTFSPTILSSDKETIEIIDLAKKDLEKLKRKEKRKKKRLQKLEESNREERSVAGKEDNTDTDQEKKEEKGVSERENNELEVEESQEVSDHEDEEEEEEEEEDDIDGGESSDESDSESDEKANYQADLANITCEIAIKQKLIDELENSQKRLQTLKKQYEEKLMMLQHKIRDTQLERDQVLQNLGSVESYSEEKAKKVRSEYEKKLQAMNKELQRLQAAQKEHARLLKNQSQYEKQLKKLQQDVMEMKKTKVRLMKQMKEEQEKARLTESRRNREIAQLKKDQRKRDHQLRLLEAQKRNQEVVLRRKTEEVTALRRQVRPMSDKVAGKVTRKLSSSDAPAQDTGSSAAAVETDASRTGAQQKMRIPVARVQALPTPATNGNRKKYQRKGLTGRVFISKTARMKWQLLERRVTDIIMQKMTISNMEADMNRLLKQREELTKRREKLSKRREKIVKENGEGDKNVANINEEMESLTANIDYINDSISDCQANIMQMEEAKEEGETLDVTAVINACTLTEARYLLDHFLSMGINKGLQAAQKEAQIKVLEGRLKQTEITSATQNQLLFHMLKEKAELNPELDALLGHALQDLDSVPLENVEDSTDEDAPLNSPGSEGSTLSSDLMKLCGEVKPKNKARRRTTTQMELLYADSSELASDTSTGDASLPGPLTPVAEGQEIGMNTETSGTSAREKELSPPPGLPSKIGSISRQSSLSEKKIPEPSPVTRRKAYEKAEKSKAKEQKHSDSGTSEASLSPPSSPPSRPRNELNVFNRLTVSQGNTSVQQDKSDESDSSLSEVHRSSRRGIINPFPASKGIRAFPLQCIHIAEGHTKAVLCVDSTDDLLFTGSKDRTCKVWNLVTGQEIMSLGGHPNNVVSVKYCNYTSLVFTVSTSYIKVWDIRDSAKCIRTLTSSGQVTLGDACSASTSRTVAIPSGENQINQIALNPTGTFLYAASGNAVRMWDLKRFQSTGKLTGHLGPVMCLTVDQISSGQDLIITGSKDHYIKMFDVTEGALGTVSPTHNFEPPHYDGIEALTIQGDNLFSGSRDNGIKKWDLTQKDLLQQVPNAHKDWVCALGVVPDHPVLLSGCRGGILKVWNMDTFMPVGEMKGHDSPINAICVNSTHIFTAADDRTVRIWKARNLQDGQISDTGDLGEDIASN
Chain of UniProt Q9UBF1 (Q9UBF1 whole entry, looked up): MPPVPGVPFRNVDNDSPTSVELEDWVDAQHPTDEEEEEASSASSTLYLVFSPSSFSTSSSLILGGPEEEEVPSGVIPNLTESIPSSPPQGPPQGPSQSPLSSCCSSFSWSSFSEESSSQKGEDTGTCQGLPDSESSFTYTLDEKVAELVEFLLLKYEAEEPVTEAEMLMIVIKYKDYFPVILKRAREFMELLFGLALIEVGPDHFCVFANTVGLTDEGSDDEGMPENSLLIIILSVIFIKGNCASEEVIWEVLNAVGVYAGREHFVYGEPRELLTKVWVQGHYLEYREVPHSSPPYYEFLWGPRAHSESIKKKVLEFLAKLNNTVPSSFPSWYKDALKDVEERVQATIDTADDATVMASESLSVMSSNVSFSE
Chain of UniProt Q9NQ29 (Q9NQ29 whole entry, looked up): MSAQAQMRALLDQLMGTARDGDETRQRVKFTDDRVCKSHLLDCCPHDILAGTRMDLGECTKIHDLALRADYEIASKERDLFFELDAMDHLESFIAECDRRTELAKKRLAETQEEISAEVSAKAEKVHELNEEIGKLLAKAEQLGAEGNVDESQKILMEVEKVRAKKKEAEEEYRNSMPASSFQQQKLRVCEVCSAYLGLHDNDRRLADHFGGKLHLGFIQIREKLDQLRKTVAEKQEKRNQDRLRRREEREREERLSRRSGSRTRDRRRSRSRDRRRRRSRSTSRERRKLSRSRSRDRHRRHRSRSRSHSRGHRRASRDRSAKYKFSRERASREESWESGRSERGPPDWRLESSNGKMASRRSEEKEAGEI
Chain of UniProt Q6UWB1 (Q6UWB1 whole entry, looked up): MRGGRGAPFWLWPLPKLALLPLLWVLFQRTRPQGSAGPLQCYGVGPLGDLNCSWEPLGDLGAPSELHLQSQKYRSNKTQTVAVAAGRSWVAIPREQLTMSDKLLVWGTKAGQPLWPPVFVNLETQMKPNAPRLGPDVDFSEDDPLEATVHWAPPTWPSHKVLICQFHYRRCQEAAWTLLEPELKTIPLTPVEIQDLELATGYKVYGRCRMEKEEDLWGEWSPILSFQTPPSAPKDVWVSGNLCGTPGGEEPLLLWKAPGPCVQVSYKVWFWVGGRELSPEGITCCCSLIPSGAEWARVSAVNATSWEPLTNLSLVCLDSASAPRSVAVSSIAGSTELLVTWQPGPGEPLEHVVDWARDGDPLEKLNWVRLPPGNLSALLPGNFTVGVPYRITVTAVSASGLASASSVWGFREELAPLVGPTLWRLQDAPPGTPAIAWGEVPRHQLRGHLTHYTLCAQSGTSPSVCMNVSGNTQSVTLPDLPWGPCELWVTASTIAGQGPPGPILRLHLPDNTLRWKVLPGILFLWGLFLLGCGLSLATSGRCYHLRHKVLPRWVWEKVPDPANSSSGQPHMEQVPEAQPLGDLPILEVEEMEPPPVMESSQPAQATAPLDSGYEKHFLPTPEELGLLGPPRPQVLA
Chain of UniProt O43318 (O43318 whole entry, looked up): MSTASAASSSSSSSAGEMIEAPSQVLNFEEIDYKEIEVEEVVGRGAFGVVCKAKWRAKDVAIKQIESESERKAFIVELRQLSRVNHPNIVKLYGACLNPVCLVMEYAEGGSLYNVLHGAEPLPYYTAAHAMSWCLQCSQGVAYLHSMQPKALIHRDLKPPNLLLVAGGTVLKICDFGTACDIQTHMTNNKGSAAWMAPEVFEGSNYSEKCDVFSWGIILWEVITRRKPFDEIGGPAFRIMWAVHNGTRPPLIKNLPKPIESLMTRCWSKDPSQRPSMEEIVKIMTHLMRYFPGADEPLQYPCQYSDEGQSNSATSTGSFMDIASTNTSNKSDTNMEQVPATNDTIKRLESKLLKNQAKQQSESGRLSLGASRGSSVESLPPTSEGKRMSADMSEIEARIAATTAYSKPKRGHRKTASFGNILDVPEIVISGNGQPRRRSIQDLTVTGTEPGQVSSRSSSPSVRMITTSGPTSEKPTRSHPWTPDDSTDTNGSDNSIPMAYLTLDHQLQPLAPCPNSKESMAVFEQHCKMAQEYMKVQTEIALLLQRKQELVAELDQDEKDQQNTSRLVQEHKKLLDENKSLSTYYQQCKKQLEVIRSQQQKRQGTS
Chain of UniProt Q96PC5 (Q96PC5 whole entry, looked up): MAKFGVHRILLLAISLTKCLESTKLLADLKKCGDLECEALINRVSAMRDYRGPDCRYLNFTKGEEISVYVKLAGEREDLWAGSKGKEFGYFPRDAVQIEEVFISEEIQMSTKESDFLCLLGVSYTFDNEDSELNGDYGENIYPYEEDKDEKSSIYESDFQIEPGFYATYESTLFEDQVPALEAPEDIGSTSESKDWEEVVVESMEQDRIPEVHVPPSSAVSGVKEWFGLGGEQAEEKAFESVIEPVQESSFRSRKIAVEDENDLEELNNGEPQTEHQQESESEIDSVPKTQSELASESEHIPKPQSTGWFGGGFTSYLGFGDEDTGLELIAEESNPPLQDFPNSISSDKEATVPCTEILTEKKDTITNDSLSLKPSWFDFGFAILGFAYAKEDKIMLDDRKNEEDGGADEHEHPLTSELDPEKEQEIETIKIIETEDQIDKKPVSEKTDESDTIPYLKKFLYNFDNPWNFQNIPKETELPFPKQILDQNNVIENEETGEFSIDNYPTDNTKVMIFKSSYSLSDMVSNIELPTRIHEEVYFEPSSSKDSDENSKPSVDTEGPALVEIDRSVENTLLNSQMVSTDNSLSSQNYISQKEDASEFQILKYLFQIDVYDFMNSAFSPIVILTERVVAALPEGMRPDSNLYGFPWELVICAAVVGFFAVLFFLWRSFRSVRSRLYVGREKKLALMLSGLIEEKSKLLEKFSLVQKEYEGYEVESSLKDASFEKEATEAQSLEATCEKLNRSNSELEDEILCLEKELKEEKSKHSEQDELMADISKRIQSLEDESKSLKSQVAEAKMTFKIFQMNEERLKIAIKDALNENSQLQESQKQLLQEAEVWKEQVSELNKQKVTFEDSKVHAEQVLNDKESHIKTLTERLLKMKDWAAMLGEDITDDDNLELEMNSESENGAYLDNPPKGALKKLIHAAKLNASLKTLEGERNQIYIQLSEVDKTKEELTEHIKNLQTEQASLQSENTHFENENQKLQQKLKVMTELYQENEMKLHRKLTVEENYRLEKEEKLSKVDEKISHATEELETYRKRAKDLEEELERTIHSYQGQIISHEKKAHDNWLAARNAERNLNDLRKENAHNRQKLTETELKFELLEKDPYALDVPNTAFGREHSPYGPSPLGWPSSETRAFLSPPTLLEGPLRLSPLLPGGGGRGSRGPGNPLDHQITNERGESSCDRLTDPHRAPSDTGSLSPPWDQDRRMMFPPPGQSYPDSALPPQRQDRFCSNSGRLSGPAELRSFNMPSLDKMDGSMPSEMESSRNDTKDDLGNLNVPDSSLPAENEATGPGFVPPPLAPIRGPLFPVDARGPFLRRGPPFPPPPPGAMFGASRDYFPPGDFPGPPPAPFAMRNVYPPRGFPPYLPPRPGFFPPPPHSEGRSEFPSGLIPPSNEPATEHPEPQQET

log2 fold change, inactive:
MFSD5 isoform 2 (UniProt Q6N075) -0.005
LRRFIP1 (UniProt Q32MZ4) 0.004
IL27RA (UniProt Q6UWB1) 0.112
MICU1 isoform 3 (UniProt Q9BPX6) 0.049
LRPPRC (UniProt P42704) 0.245
LMNB1 (UniProt P20700) -0.01
MAP4K4 isoform 6 (UniProt O95819) -0.103
LUC7L (UniProt Q9NQ29) 0.083
KIF21A isoform 4 (UniProt Q7Z4S6) 0.018
MED1 (UniProt Q15648) 0.019
IRF3 (UniProt Q14653) -0.022
MED8 isoform 2 (UniProt Q96G25) 0.034
MAGEA9 (UniProt P43362) 0.083
KPNA1 (UniProt P52294) 0.022
IGFBP4 (UniProt P22692) 0.147
IGF2R (UniProt P11717) -0.004
MCM10 (UniProt Q7L590) -0.04
LUC7L3 (UniProt O95232) -0.005
KDM5D isoform 3 (UniProt Q9BY66) -0.056
ILVBL (UniProt A1L0T0) -0.028
MAP1LC3B2 (UniProt A6NCE7) -0.001
LUM (UniProt P51884) 0.331
MAGEC2 (UniProt Q9UBF1) 0.061
LEMD3 (UniProt Q9Y2U8) -0.031
LONP2 (UniProt Q86WA8) -0.001
MAP3K7 (UniProt O43318) 0.055
MAP4 (UniProt E7EVA0) -0.007
MASTL (UniProt Q96GX5) -0.014
MIA2 (UniProt Q96PC5) -0.012
IWS1 (UniProt Q96ST2) 0.159
KIF1B isoform 3 (UniProt O60333) 0.041
KNTC1 (UniProt P50748) 0
MAP3K20 (UniProt Q9NYL2) -0.007
